Sm TGR inh: blocks Schistosoma mansoni thioredoxin glutathione reductase. Potency, µM (highest dose often 114 µM), for inactives: at the highest dose activity change, negative = inhibition, usual class: inhibitors. AID 485364. Q962Y6. purified TGR, DTNB reduction, TNB absorbance 405 nm. hit rate 3% among 360,000; also: % is scaled to controls: 0 for no effect and ±100 for the full control effect; nearly all actives have a fitted effect of over 60% in size
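TGR 20 nM + NADPH 100 uM (dispensed conc.), cpd preinc 15 min RT; start with NADPH (500 uM addition) then DTNB (15 mM addition). Kinetic TNB absorbance, 405 nm filter. Four-parameter Hill fit across titration.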
SARS PLP yeast: SARS-CoV PLP inhibition in yeast | S. cerevisiae expressing SARS-CoV PLpro, growth rescue | Potency, µM (titrated, usually from 32.9 µM), without a hit: top-dose activity, positive = growth rescue, usual class: activators | hit rate 0.19% among 330,000 | AID 485353; calls by dose curve; also: 0% is about no effect; nearly all actives have a fitted effect of over 55% in size
Pf growth 96h: inhibits malaria parasite growth, 96 h. P. falciparum luciferase reporter growth, 96 h. Potency, µM (doses to about 28.7 µM), inactives show top-dose activity change, negative = inhibition, hits mostly inhibitors. hit rate 6.9% among 320,000. AID 504834; also: % is scaled to controls: 0 for no effect and ±100 for the full control effect
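Parasite growth measured via integrated firefly luciferase reporter in P. falciparum. Infected erythrocytes at 2% hematocrit, 0.05% parasitemia final were treated 96 hours at 37 C under 5% CO2, and luminescence was read.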
Pf growth 48h: P. falciparum growth inhibition at 48 hours (one generation). P. falciparum luciferase growth in erythrocytes, 48 h. Potency, µM (series often up to 28.7 µM), inactives show at the top dose activity change, negative = inhibition, usual class: inhibitors. hit rate 5.9% among 310,000. AID 504832; also: % is scaled to controls: 0 for no effect and ±100 for the full control effect
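Read-out is firefly luciferase luminescence from an integrated reporter in P. falciparum, so falling signal marks reduced parasite growth. Infected erythrocytes were at 2% hematocrit and 0.1% parasitemia (final) in Albumax-supplemented RPMI 1640.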
* = called active by the depositor; ? = inconclusive; · = not tested or not shown. Sampled rows, rich in hits. Any-hit rate of the full collection: about 12%. Unless noted, calls follow the shape of the dose curve; as a rule, active = well fitted curve in the direction sought with a large enough effect; inconclusive = small, poorly fitted or top-dose-only effect, or another doubt; inactive = no such curve, though single readings can be large; an effect the other way counts as inactive or inconclusive. Potency is read from the fitted curve at half-maximal effect.

SMILES | Sm TGR inh | SARS PLP yeast | Pf growth 96h | Pf growth 48h
CNC(=S)N/N=C/c1cn(Cc2c(F)cccc2Cl)c2ccccc12 | -3% | ? | ? | ?
O=C(NC(=S)Nc1ccccc1Cl)c1ccco1 | 13µM* | -6% | -6% | 2%
COc1ccc(OC)c(C(=O)COC(=O)COc2ccccc2F)c1 | 6% | -1% | 19% | 11%
COc1cccc(CC(NC(C)=O)C(=O)NC2CCN(c3c(Cc4ccccc4)c(C)nc4ncnn34)CC2)c1 (stereo not drawn) | 18% | 23% | 10µM* | 3.7µM*
CCOC(=O)Cc1csc(NC(=O)NC2(C(F)(F)F)Oc3ccccc3O2)n1 | 14µM* | -3% | ? | ·
COC(=O)C1CCN(C(=O)C2CCN(C(=O)[C@H](C)NS(=O)(=O)c3ccc(C)cc3)CC2)CC1 | -2% | 1% | 12µM* | ?
CCC(Cc1ccccc1)NC(=O)c1ccc2nc(N3CCOCC3)sc2c1 (stereo not drawn) | 3% | 3% | 4% | -4%
Cc1ccc(C(C)C)c(OCc2nn(CC(=O)c3ccc(OC(F)F)cc3)c3[n+]2CCCCC3)c1 | -1% | 0% | ? | 1.9µM*
O=C(O)CC1c2ccccc2C=Cc2ccccc21 | -6% | 0% | 99% | -4%
CCN(CC)S(=O)(=O)c1ccc(N2CCCC2)c(C(=O)OCC(=O)/C(C#N)=C(\C)N)c1 | -12% | -1% | 0% | 9.3µM*
COc1cc(Cl)c(C)cc1NC(=O)COC(=O)c1ccc(CN2CCCC2=O)cc1 | 1% | -5% | -18% | -13%
CC(=O)O[C@H]1C(=O)[C@@]2(C)[C@H]([C@H](OC(=O)c3ccccc3)[C@]3(O)C[C@H](OC(=O)[C@H](O)C(NC(=O)c4ccccc4)c4ccccc4)C(C)=C1C3(C)C)[C@]1(OC(C)=O)CO[C@@H]1C[C@@H]2O (stereo partly drawn) | 0% | 0% | 0.074µM* | 0.1µM*
COc1ccccc1N1CCN(C2=CC(=O)CCC2)CC1 | ? | 4% | · | 1%
C=C(C)CN(CC)C(=O)CN1C(=O)NC(C)(c2ccc3ccccc3c2)C1=O (stereo not drawn) | 0% | 1% | 26% | 18%
Cc1nonc1OC(C)CNc1ccc([N+](=O)[O-])cc1 (stereo not drawn) | -2% | -14% | 24% | 3.7µM*
O=C(COc1nsnc1N1CCOCC1)Nc1ccc([N+](=O)[O-])cc1 | 4% | 1% | -22% | 5.2µM*
COc1ccc(CCn2c(C(C)C)nc3c(c(=O)c4ccccc4n3C)c2=O)cc1 | -8% | 5% | 1.9µM* | 12µM*
O=C(CN(C(=O)CNC(=O)c1ccco1)c1ccccc1F)NC1CCCCC1 | -6% | 10% | -30% | 7%
C=CCNC(=S)N/N=C/c1ccc(C(F)(F)F)cc1 | -10% | 12% | ? | ?
COc1ccc(OC)c(NC(=O)Cc2ccc(NC3=NC4CS(=O)(=O)CC4S3)cc2)c1 (stereo not drawn) | 1% | -4% | 12µM* | 0%
COc1ccc(Nc2nnc(SCC(=O)N3CCCC3)s2)cc1 | 5% | -1% | ? | ·
COc1cc(Nc2c3c(nc4ccccc24)CCC3)cc(OC)c1OC | 2% | 2% | 5% | 12µM*
O=C(NP(=O)(N1CCCC1)N1CCCC1)C1=C(N2CCOCC2)/C(=C/c2cccc([N+](=O)[O-])c2)CC1 | 18µM* | 1% | -4% | -4%
O=C(NNC(=O)C1CCN(S(=O)(=O)c2cccc(C(F)(F)F)c2)CC1)C1CC1 | 11% | -1% | 12% | 15%
CCOc1ccc(-c2nnc(SCC(=O)NCCc3ccccc3)nc2-c2ccc(OCC)cc2)cc1 | 7% | · | · | ·
SMILES | Sm TGR inh | SARS PLP yeast | Pf growth 96h | Pf growth 48h
CCOC(=O)c1c(C)c2c(n1C)CCC/C2=N\O | 0% | 1% | 12µM* | 22%
Cc1ccc(C)c(NC(=O)COc2cccc3c2CCN(Cc2ccccc2)C3=O)c1 | -1% | -3% | ? | -16%
CCNC(=O)C1CC(=O)N(c2ccc(OCC)cc2)C1 (stereo not drawn) | -21% | -1% | 0% | ?
C#CCOCCOCCOCCNc1nc(N2CCOCC2)nc(N2CCN(C(=O)[C@H]([C@@H](C)CC)n3cc([C@@H](N)CC(C)C)nn3)CC2)n1 | 2% | 1% | 6.6µM* | ?
CCOC(=O)Cc1csc(NC(=O)c2ccc(S(=O)(=O)N3CCCCC3)cc2)n1 | 0% | -1% | 5.9µM* | 32%
CNc1c(NS(=O)(=O)c2cc(Cl)ccc2OC)c(=O)oc2ccccc12 | -10% | 9% | -19% | -2%
Cc1ccc(C(=O)C[n+]2ccc(Cc3ccccc3)cc2)cc1 | -1% | -1% | 8.3µM* | ?
OCc1ccccc1 | · | · | 6µM* | 5.4µM*
COc1ccc(C2C=C(c3ccccc3)Nc3nc(NC(=O)c4cccc([N+](=O)[O-])c4)nn32)cc1 (stereo not drawn) | 6% | · | · | ·
COc1cc(NC(=O)C2=C(N3CCOCC3)/C(=C\c3ccc(N(C)C)cc3)CCC2)cc(OC)c1OC | -22% | 5% | ? | 15µM*
O=C(Nc1ccc(Oc2ccccc2)nc1)C1CCCCN1Cc1cccc(O)c1 (stereo not drawn) | 5% | -6% | 5.9µM* | ?
COC(=O)c1ccc(C(=O)NC2CCCc3c2cnn3-c2cc(F)cc(F)c2)nc1 (stereo not drawn) | 0% | 1% | 3% | 32%
CCN1CCN(C2CC(=O)NC2=O)CC1 (stereo not drawn) | -3% | 3% | 8.3µM* | 6%
CC(C)NC(=S)N1CCCN(c2ncccc2[N+](=O)[O-])CC1 | -2% | 0% | 9.3µM* | ?
COc1cc2c(cc1OC)CC[N+](C)=C2 | ? | 1% | 40% | 42%
COc1cccc(C(=O)NCCS(=O)(=O)N2CC(C)CC(C)C2)c1 (stereo not drawn) | -3% | 0% | 49% | 22%
O=C(CSc1nnc(-c2ccncc2)n1-c1ccccc1)Nc1ccc(Br)cc1 | -1% | · | · | ·
C=CCn1c(SCC(=O)/C(C#N)=C(\C)N)nc2sc(CC)cc2c1=O | -7% | 1% | 10µM* | ?
COc1ccc(CCNc2ncnc3c2oc2ccccc23)cc1OC | 3% | -11% | 2.9µM* | ?
COc1ccc(CN([C@H](CO)CC(C)C)S(=O)(=O)N(Cc2ccccc2)[C@H](CO)CC(C)C)cc1 | · | -2% | · | ·
COc1ccc(OC)c(CN2CCC(CO)(CCOc3ccccc3)CC2)c1 | 18% | 0% | -7% | 13µM*
COc1cc(-c2noc(CCCC(=O)NCc3ccco3)n2)cc(OC)c1OC | 45µM* | -11% | ? | ?
Cn1c(SCC(=O)C(C)(C)C)nnc1-c1ccncc1 | 6% | 10% | 5% | ·
O=C(Nc1cc(S(=O)(=O)Nc2ccc(Cl)cc2)ccc1O)c1ccc(S(=O)(=O)N2CCCCCC2)cc1 | -3% | 3% | 0% | -24%
CCc1ccc2oc(=O)cc(CN(C)Cc3ccccc3)c2c1 | -6% | -5% | · | 8.3µM*
CC(=O)c1ccc(OCc2cc(C(=O)N3CCC(c4ccncc4)CC3)no2)cc1 | 45µM* | -15% | 4% | 3%
OCc1ccc(Cl)cc1Cl | · | · | -3% | 12%
CC1CCc2cc(F)cc3c(O)c(C(=O)NCCN(C)C)c(=O)n1c23 (stereo not drawn) | 9% | 0% | 9.3µM* | 0%
Cc1ccc(NS(=O)(=O)c2cc([N+](=O)[O-])ccc2NNC(=S)Nc2cc(C)ccc2C)c(C)c1 | -7% | 6% | 9.3µM* | 15µM*

From PubChem
